From PubChem
KB-V1 cytotox: qHTS assay for MDR1-selective chemotherapeutics: Primary screen using the drug-selected MDR subline cells KB-V1; 400,000 tested, 3.4% active; KB-V1 MDR cells viability, CellTiter-Glo, 72 h; Potency, µM (doses to about 46.1 µM), actives largely listed as cytotoxic; further: nearly all actives have a fitted effect of over 60% in size
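qHTS viability screen in drug-selected KB-V1 MDR cells: 72 h compound treatment at 37 degrees C, ATP luminescence end point.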
KB-3-1 cytotox: qHTS assay for MDR1-selective chemotherapeutics: Primary screen using the parental adenocarcinoma cell KB-3-1. KB-3-1 viability, CellTiter-Glo ATP luminescence, 72 h. Potency, µM (top dose mostly 46.1 µM), actives largely listed as cytotoxic. 400,000 tested, 1.4% active; further: nearly all actives have a fitted effect of over 60% in size
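Parental KB-3-1 viability, qHTS format: 72 h compound exposure, 37 °C; CellTiter-Glo; media-only wells and DMSO plates as controls; concentration-effect fits on corrected data.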
HT1080 IDH1KD tx: qHTS for induction of synthetic lethality in tumor cells producing 2HG: qHTS for the HT-1080-IDH1KD cell line; 360,000 tested, 2% active; AID 686971, 2013; Potency, µM (top dose mostly 46.1 µM), without a hit: top-dose activity, negative = toxicity, usual class: cytotoxic; HT-1080 IDH1 knockdown viability, ATP luminescence, 48 h;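 further: 0% = DMSO wells and -100% = cell-free medium wells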
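Assay cells: HT-1080 with IDH1 knockdown, 750 per well, RPMI/5% FBS. Exposure: 48 h at 37 °C following 2 h pre-incubation. Read: CellTiter-Glo luminescence; fitted concentration-response, curve class assigned.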
HT1080NT lethal: qHTS for induction of synthetic lethality in tumor cells producing 2HG: qHTS for the HT-1080-NT fibrosarcoma cell line; HT-1080-NT fibrosarcoma viability, CellTiter-Glo ATP luminescence, 48 h; Potency, µM (top dose mostly 46.1 µM), inactives show at the highest dose activity, negative = less viability, hits mostly cytotoxic; 360,000 tested, 1.6% active;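 further: NT is the 2HG producing partner of a matched IDH1 knockdown line; 0% = DMSO-treated cells and -100% = media-only wells without cells; nearly all actives have a fitted effect of over 55% in size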
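HT-1080-NT; 750 cells/well; 5% FBS RPMI; 48 h compound, 37 degrees C; CellTiter-Glo luminescence; curve fitting and curve-class assignment.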
The depositor's hits bear a star; i = inactive; ? = inconclusive; / = not tested or not shown; ! = a repeat was not active. Most compounds without a hit are left out; they make up all but 5.7% or so of the library. The call rests on the fitted dose curve; in most records, active means well fitted curve in the direction sought with a large enough effect; inconclusive means small, poorly fitted or top-dose-only effect, or another doubt; inactive means no such curve, though single readings can be large; an effect the other way counts as inactive or inconclusive. Unless noted, on the % scale 0 is the no-effect control and ±100 the full control effect; potency means the concentration at half of the fitted maximal effect.

SMILES	KB-V1 cytotox	KB-3-1 cytotox	HT1080 IDH1KD tx	HT1080NT lethal
CCNC(=S)/N=C(\N)Nc1nc(C)c2cc(C)ccc2n1	9.2µM*	?	1.4%	-4.0%
Cc1cc(-c2ccccc2)n(-c2ccc(C(=O)N3CCN(c4ncccn4)CC3)cc2)n1	2.91µM*	?	-0.1%	-3.5%
COc1ccc(NC(=O)c2ccc3c(c2)c(C)c(C)n3Cc2ccc(F)cc2)cc1	8.2µM*	11.6µM*	/	/
Cc1cccc(C)c1NC(=O)COC(=O)c1ccc2[nH]c3c(c2c1)CCCC3	i	i	-24.0%	?
CCOC(=O)c1c(NC(=O)C(=O)N/N=C/c2ccccc2OC)sc2c1CCCCC2	i	?	0.7%	-2.0%
CCCN1C(=O)/C(=C\c2ccncc2)SC1=Nc1ccccc1	?	i	-13.1%	-11.3%
CCCNC(=O)c1ccccc1NC(=O)c1ccc2c(c1)NC(=O)C(C)S2 (configuration not stated)	?	?	9.2µM*	-29.6%
Cc1ccccc1Cn1c2ccccc2c2cnn(CC(=O)NCCc3ccccc3)c(=O)c21	i	i	/	/
COc1ccc(C2c3ccc4ccccc4c3Oc3ncn(CCCO)c(=N)c32)cc1 (configuration not stated)	i	i	?	18.4µM*
COc1cccc(Nc2nc3ccc(C)cc3nc2-n2nc(C)cc2C)c1	i	i	/	/
Cc1ccc(C)c(NC(=O)CSc2nnc([C@@H]3CCCN3C(=O)OC(C)(C)C)o2)c1	i	i	-2.0%	-3.6%
O=C(CCCOc1ccc(Cl)cc1Cl)Nc1cccnc1	18.4µM*	i	11.8%	6.5%
CC1=Nc2cc(C(=O)NCc3ccco3)ccc2Sc2ccc(C)cc21	0.581µM*	?	1.64µM*	3.66µM*
CCOC(=O)C1CCN(C(=O)c2c(C)nn(-c3ccc(F)cc3)c2-n2cccc2)CC1	?	i	/	/
COC(=O)c1sccc1NC(=O)c1c(F)c(F)c(F)c(F)c1F	i	i	?	18.4µM*
CCOC(=O)/C=C1\CN(Cc2cc(OC)c(OC)c(OC)c2)S(=O)(=O)c2ccccc21	10.3µM*!	?	-10.0%	?
CC[C@@]12C(=O)N(c3cccc(F)c3)C(=O)N1[C@H](c1ccc(Cl)cc1)[C@@H]1C(=O)N(C3CCCCC3)C(=O)[C@@H]12	i	i	-28.9%	-28.7%
COc1ccc2cc(/C=N/NC(=O)c3ccc(CN(c4cccc(Cl)c4Cl)S(C)(=O)=O)cc3)c(Cl)nc2c1	?	2.59µM*	?	?
COc1ccc(CCN2CCC(Nc3nc4ccccc4n3Cc3ccc(F)cc3)CC2)cc1	20.6µM*	?	8.2µM*	14.6µM*
Cc1oc2ncn(CC(C)C)c(=O)c2c1C(=O)NCCCN(Cc1ccccc1)C(C)C	?	i	/	/
O=C(CSc1nc2ccccc2[nH]1)N1CCOCC1	?	i	/	/
Cc1ccccc1N1C(N)=NC(N)=NC1(C)C	i	i	13.2%	8.8%
Cc1cc(C(=O)COC(=O)C2=NNC(=O)CC2)c(C)n1-c1ccccc1	i	i	3.5%	24.9%
CCOc1ccc(CCNC(=O)C2CCCN(c3nnc(C)c4c(C)n(-c5ccccc5)nc34)C2)cc1 (configuration not stated)	i	i	/	/
COc1ccc(OCC(Cn2cnc3ccccc32)OC(C)=O)cc1 (configuration not stated)	?	i	1.8%	2.0%
SMILES	KB-V1 cytotox	KB-3-1 cytotox	HT1080 IDH1KD tx	HT1080NT lethal
COc1cccc(C(=O)Nc2ccc(-c3nc4ccccc4[nH]3)cc2)c1	i	i	/	/
O=C(COc1ccc(Br)cc1Cl)NC1CCCCC1	18.4µM*	?	17.6%	8.4%
CC1(C)CC(C(CCN(Cc2ccccc2)C(=O)c2ccco2)c2ccc(F)cc2)CCO1 (configuration not stated)	9.2µM*	?	?	?
COc1ccccc1N1CCN(c2ccc(-c3ccccc3)nn2)CC1	2.06µM*	2.06µM*	?	2.59µM*
CC(=O)N1CCC2(CC1)NC(=O)N(c1ccccc1)N2	i	i	4.11µM*	5.17µM*
CCOC(=O)NNc1ccccc1	i	i	3.66µM*	4.11µM*
CCCCN(CC)C(=O)Cc1ccccc1OC	?	i	-3.6%	-4.0%
CCn1c(=O)n(-c2ccc(F)cc2)c(=O)c2sc3ccccc3c21	?	i	/	/
CC1(C(=O)NCc2ccccc2Br)CCN1C(=O)Cc1ccc(-c2ccccc2)cc1 (configuration not stated)	?	?	?	16.4µM*
O=C(Nc1ccc(F)cc1F)c1cc2c(=O)n3ccccc3nc2s1	i	i	/	/
CCOCCCNC(=O)c1cnc2sc(N3CCCCC3)nn2c1=O	i	i	/	/
Cc1cc(C)n(C(C)CC(=O)Nc2cccc(C#N)c2)n1 (configuration not stated)	i	i	/	/
O=C(CN(C1CCCCC1)S(=O)(=O)c1ccc(F)cc1)NCC1CCCO1 (configuration not stated)	?	4.61µM*	4.61µM*	3.66µM*
Oc1ccc(C2=NN(c3ccccc3)C(c3ccc(F)cc3)C2)cc1 (configuration not stated)	i	i	25.9µM*	18.4µM*
COc1ccc(-n2nnnc2SCC(=O)Nc2ccc3c(c2)OCCO3)cc1OC	9.2µM*	?	-4.2%	-26.7%
COc1cccc2c1OCC(C(=O)O)C2 (configuration not stated)	i	i	?	11.0%
Cc1ccc(-c2nnc(Cc3ccc(Cl)cc3)o2)cc1	i	i	3.9%	13.0%
O=c1[nH]c2ccc(Cl)cc2c(-c2ccccc2)c1SC(=S)N1CCCCC1	i	i	16.4µM*	?
COc1ccc(NC(=O)CN2C(=O)C(C)Oc3ccc(C)cc32)cc1 (configuration not stated)	i	i	20.6µM*	?
OC(CBr)C[n+]1cc(Br)cc2ccccc21 (configuration not stated)	i	i	/	/
CC(C)C[C@@H](COCc1cccc(C(F)(F)F)c1)N1CCN(C(=O)c2ccc(C(F)(F)F)cc2)CCC1=O	18.4µM*	?	?	?
CCCCc1c(-c2ccccc2OC)ncn1CCc1ccccc1OC	8.2µM*	?	13µM*	18.4µM*
COc1ccc(NC(=O)c2ccc(CN(c3cc(Cl)ccc3C)S(=O)(=O)c3ccccc3)cc2)cc1OC	3.66µM*	i	-7.0%	-0.5%
Clc1cccc(CNc2ccn3nc(-c4cccc(OCc5ccccc5)c4)cc3n2)c1	i	?	9.2µM*	?
